Data on 40 compounds can be found in PubChem BioAssay (Tox21).

Each structure is given as a SMILES string. The source made the active and inactive calls. Calls follow the shape of the full dose curve.
% is scaled to controls: 0 for no effect and ±100 for the full control effect.

Chain of Acetylcholinesterase (Homo sapiens) (P22303 whole entry, looked up): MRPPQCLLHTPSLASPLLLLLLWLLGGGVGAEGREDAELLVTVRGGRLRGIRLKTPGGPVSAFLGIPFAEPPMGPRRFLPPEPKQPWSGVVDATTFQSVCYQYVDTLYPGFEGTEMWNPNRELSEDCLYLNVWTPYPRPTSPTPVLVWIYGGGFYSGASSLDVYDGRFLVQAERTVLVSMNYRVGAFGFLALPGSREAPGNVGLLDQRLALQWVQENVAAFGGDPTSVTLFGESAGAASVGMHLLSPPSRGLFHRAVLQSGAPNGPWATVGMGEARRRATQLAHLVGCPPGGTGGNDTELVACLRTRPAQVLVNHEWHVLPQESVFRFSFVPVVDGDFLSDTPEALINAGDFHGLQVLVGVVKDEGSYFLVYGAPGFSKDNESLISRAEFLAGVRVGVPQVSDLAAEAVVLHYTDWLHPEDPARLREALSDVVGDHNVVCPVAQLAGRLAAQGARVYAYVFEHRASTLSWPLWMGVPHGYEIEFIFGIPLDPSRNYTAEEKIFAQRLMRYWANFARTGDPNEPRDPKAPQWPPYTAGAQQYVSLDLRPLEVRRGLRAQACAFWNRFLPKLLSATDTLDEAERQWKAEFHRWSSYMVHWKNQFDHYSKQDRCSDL

This assay addresses Acetylcholinesterase (Homo sapiens) (UniProt P22303). Put plainly: Acetylcholinesterase (AChE) small molecule antagonists: enzyme-based qHTS assay with human liver microsomes (AID 1347399). Also: nearly all actives have a fitted effect of over 60% in size. As to conditions: Potency: qHTS inhibition; outcome: qHTS inhibition; series mostly up to 115 µM; activity change, negative = inhibition: at the top concentration. The procedure, abridged: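 Recombinant human AChE (50 mU/mL in the enzyme mix) and human liver microsomes (0.25 mg/mL final) were preincubated with compound and NADPH (0.25 mg/mL final) for 30 min at 37 C. Acetylthiocholine/DTNB was then added; thiocholine was read colorimetrically after 10 min at room temperature.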
`CCN(CCO)c1cccc(C)c1`: the “activity change, negative = inhibition” value was 0.157% (inactive).
For the compound `O=C(O)CCCCCC(=O)O`, the “activity change, negative = inhibition” value was -0.341% (inactive).
As to `CC(C)(C)CC(C)(C)N`, the “activity change, negative = inhibition” value was -0.323% (inactive).
Still for that read-out and setting: the value for `CC(C)CCCCCOC(=O)CCS` was 0.764% (inactive).
`O=S(=O)(O)c1ccc2ccccc2c1`: the Potency result is “inactive”.
The same measure, in the same setting: the value for `CC#C[C@]1(O)CC[C@H]2[C@@H]3CCC4=CC(=O)CCC4=C3[C@@H](c3ccc(N(C)C)cc3)C[C@@]21C` was “inactive”.
As for `N#Cc1ccc(CC(=O)c2cccc(C(F)(F)F)c2)cc1`, the “activity change, negative = inhibition” value is -0.764% (inactive).
For `Cc1ccncc1`, the Potency entry is “inactive”.
For `CC(=O)OC(C)C`, the Potency entry was “inactive”.
In the case of `CC1Cc2ccccc2N1NC(=O)c1ccc(Cl)c(S(N)(=O)=O)c1` (stereo not given), the Potency result was “inactive”.
For the compound `SCCc1cnccn1`, the “activity change, negative = inhibition” value is -0.149% (inactive).
Same read-out and setting: the value for `CNS(=O)(=O)c1cc(C(=O)N2CCC(CCN3C4CCC3CC(n3c(C)nc5ccccc53)C4)(c3cccc(F)c3)CC2)c(Cl)cc1F` (stereo not given) was -0.146% (inactive); that for `C1=C\CC/C=C\CC/1` was -2.37% (inactive); that for `CCOc1cc(OCC)c(C(C)=O)cc1OCC` was -3.23% (inactive).
For the compound `NCCCCCCN`, the Potency entry was “inactive”.
The same measure, in the same setting: the same measure for `CC(C)(Oc1ccc(CCNC(=O)c2ccc(Cl)cc2)cc1)C(=O)O`: “inactive”; for `O=Cc1ccc(CO)o1`: “inactive”.
With `CC(C)(C)C1=CC(=O)C(C(C)(C)C)=CC1=O`, the “activity change, negative = inhibition” value was -5.09% [at 53 µM] (inactive).
The same measure, in the same setting: the same measure for `CCOC(=O)[C@H](CCc1ccccc1)N[C@@H](C)C(=O)N1CCC[C@H]1C(=O)O`: -1.67% [at 53 µM] (inactive); for `COC1=C(OC)C(=O)C(CCCCCCCCCCO)=C(C)C1=O`: -1.81% [at 53 µM] (inactive).
Take `CC(CNC1CCCCC1)OC(=O)c1ccccc1` (stereo not given): the “activity change, negative = inhibition” value was 1.51% [at 53 µM] (inactive).
Still for that read-out and setting: the value for `C=C(C)c1cccc(C(=C)C)c1` was -4.09% (inactive); that for `O=C(c1ccc(O)cc1)c1ccc(O)c(O)c1O` was -4.97% (inactive); that for `C[CH2][Ge]([Cl])([CH2]C)[CH2]C` was 0.0119% (inactive).
The same measure, in the same setting: the same measure for `CCCCCC(=O)OCC`: -1.38% (inactive).
For `OCCOCC#CCOCCO`, the “activity change, negative = inhibition” value is 0.226% (inactive).
Turning to `CCOC(=O)CCC(=O)OCC`, the “activity change, negative = inhibition” value was 0.146% (inactive).
Take `CCCCNS(=O)(=O)c1ccccc1`: the Potency entry was “inactive”.
On to `CCc1nnc(NS(=O)(=O)c2ccc(N)cc2)s1`, for which the “activity change, negative = inhibition” value was -0.584% [at 53 µM] (inactive).
As to `OB(O)O`, the Potency entry is “inactive”.
Same read-out and setting: the value for `CC(C)(C)NC(=O)[C@H]1CC[C@H]2[C@@H]3CC[C@H]4NC(=O)C=C[C@]4(C)[C@H]3CC[C@]12C` was “inactive”.
For `c1ccc2scnc2c1`, the Potency result was “inactive”.
For `CC(=O)Nc1ccc(N)cc1`, the “activity change, negative = inhibition” value was -0.799% (inactive).
Same read-out and setting: the same measure for `Cc1cccc(C)c1NC(=O)CC12CCCN1CCC2`: -0.505% [at 53 µM] (inactive); for `C/C(C=O)=C\c1ccccc1`: 0.341% (inactive).
Regarding `CC1(C)[C@@H]2CC[C@@]1(C)C(=O)C2`, the Potency result was “inactive”.
In the case of `Cc1cc(O)c(C(C)(C)C)cc1Sc1cc(C(C)(C)C)c(O)cc1C`, the “activity change, negative = inhibition” value is 2.7% (inactive).
On the same count and under the same terms, the value for `CC1(C)C(O)C(C)(C)C1O` (stereo not given) was 0.306% (inactive); that for `CCCC(C)CC` (stereo not given) was -0.149% (inactive); that for `Cn1cc(S(C)=O)c(=O)c2ccc(F)cc21` (stereo not given) was 2.85% [at 53 µM] (inactive).
